The source made the active and inactive calls. No rule for the calls is given here. Peptide text beside a SMILES is read from it. * marks the point of attachment. CH2Cl = ClC*

The assay is described as follows: chitosan synthesis blockers in C. neoformans – flow cytometry, Cibacron Brilliant Red staining (AID 1347148).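 Also: compound exposure lasted three days at 37 degrees C.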 The following applies: Cryptococcus neoformans chitosan, hits give low values; at 10 µM unless noted.
For the molecule `N#CC(C#N)=NNc1ccc(OC(F)(F)F)cc1`, the fold fluorescence is 9.07 [at 196.7 µM] (inactive).

Turning to `C[C@H](N)C(=O)N[C@@H](C)C(=O)N[C@@H](Cc1ccccc1)C(=O)CCl` (H-Ala-Ala-Phe-CH2Cl), the fold fluorescence was 4.89 [at 147.1 µM] (inactive). Take `CC(C)(O)[C@H]1O[C@H]2CC[C@@]3(C)[C@@](O)(CC[C@H]4Cc5c([nH]c6ccccc56)[C@@]43C)C2=CC1=O`: the fold fluorescence is 8.47 [at 114.8 µM] (inactive).

Turning to `CO/C1=C\C(C)=C\[C@@H](C)[C@@H](O)[C@@H](C)C/C(C)=C/C=C/[C@H](OC)[C@@H]([C@@H](C)[C@@H](O)[C@H](C)[C@@]2(O)C[C@@H](O)[C@H](C)[C@@H](C(C)C)O2)OC1=O`, the fold fluorescence is 11.4 [at 8 µM] (inactive).

With `CO[C@@H]1C[C@@H](C[C@H]2CC[C@H](C)[C@H]([C@@H](C)C(=O)O)O2)O[C@]2(O[C@](C)([C@H]3CC[C@@](C)([C@@H]4O[C@@H]([C@H]5O[C@@](O)(CO)[C@H](C)C[C@@H]5C)C[C@@H]4C)O3)C[C@H]2C)[C@@H]1C`, the fold fluorescence was 5.68 [at 69 µM] (inactive).

On to `CCCCC/C=C\C/C=C\C/C=C\C/C=C\CCCC(=O)N[C@@H](C)CO`, for which the fold fluorescence was 6.15 (inactive). For `COC(C/C=C/C=C/CC/C=C\CC(C)/C=C\C(=C/C(=O)O)CC(=O)O)/C(C)=C\C=C(/C)C(=O)O` (stereo unspecified), the fold fluorescence was 5.28 [at 10.3 µM] (inactive). For the molecule `C=C1[C@@H](C)[C@H]2[C@H](Cc3ccccc3)NC(=O)[C@]23OC(=O)/C=C/[C@H](O)CCC[C@@H](C)C/C=C/[C@H]3[C@@H]1O`, the fold fluorescence was 6.64 [at 104.2 µM] (inactive). For `COC[C@H]([C@@H](O)[C@@H](O)C(=O)NCC[C@@H](C)c1nc(/C=C/C[C@H]2OC3(C[C@H](O)[C@H]2C)OC([C@@H](C[C@@H](O)[C@@H](C)[C@@H](O)[C@@H](C)/C=C(C)/C(C)=C/C=C/C(C)=C\C#N)OC)[C@@H](OP(=O)(O)O)C3(C)C)co1)N(C)C` (stereo partly specified), the fold fluorescence is 9.76 [at 5 µM] (inactive). In the case of `COC[C@H]1OC(=O)c2coc3c2[C@@]1(C)C1=C(C3=O)[C@@H]2CCC(=O)[C@@]2(C)C[C@H]1OC(C)=O`, the fold fluorescence is 5.16 [at 116.7 µM] (inactive). For `CCOC(=O)CN1C(=O)CC(C[C@@H](O)C2C[C@@H](C)C[C@H](C)C2=O)CC1=O` (stereo partly specified), the fold fluorescence is 10.9 [at 136.1 µM] (inactive).

The values are drawn from PubChem BioAssay.
